An excerpt weighted towards active compounds, which were near 2.2% of everything screened.
BaF3 tox: reduces parental Ba/F3 cell viability, JAK2V617F counter-screen | CellTiter-Glo ATP luminescence | inhibition, % at 5.6 µM | 220,000 compounds, 1.1% hits | AID 1486;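 active = inhibition above a per-campaign cutoff, the mean inhibition of all tested compounds plus 3 SD, cut at about 27% in these data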
Ba/F3 V617F tox: lowers viability of Ba/F3 cells expressing EpoR and JAK2V617F. ATP luminescence. inhibition, % at 5.6 µM. 220,000 compounds, 1.1% hits. AID 1446;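 active = inhibition above the campaign mean plus 3 SD over all tested compounds, cut at about 24% in these data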;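 note: cytokine-independent growth of Ba/F3 cells driven by EpoR plus mutant JAK2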
aSyn 5UTR inh: 5' untranslated region of α-synuclein, MLPCN primary screen. AID 1813. inhibition, % (tested at 7.5 µM). alpha-synuclein 5'UTR reporter, inhibitor activity. 300,000 compounds, 0.82% hits; in the data active = inhibition above about 60%; inconclusive = no clear call, values can overlap the other calls;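 note: H4 neuroglioblastoma cells stably carrying SNCA 5'UTR luciferase fusion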
APP transl inh: APP translation inhibition; SH-SY5Y APP 5'UTR-luciferase reporter, luminescence; inhibition, % at 2 µM; 190,000 compounds, 0.82% hits; AID 1285;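 active = inhibition above a set limit, derived from the sample mean plus 3 SD, cut at about 45% in these data; inconclusive = one replicate passes the limit while the other fails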
IEC-6 tox: IEC-6 cytotoxicity, counter-screen for KLF5 inhibitors; 290,000 compounds, 0.78% hits; luminescence viability; inhibition, % at 5 µM
KLF5 inhibitor: kruppel-like factor 5 inhibition; 290,000 compounds, 0.23% hits; DLD-1 KLF5 promoter-luciferase reporter, luminescence; inhibition, % at 5 µM;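 active = inhibition above a per-plate limit of that plate's mean compound inhibition plus 3 SD, cut at about 60% in these data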;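 note: higher means less KLF5 promoter-driven luciferase light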
IEC-6 cytotox cf: IEC-6 cytotoxicity, confirmation assay | shares compounds with IEC-6 tox | IEC-6 rat intestinal epithelial viability, luminescence | inhibition, % at 5 µM | 1,900 compounds, 63% hits | AID 1907
A number is an active result. Cut-off read from the data, not from the text of the source, unless noted: active = inhibition above about 22%; inactive = the rest.

CC(C)NS(=O)(=O)c1ccc(CCC(=O)N2CCCCC2)cc1 was read as BaF3 tox inactive, Ba/F3 V617F tox inactive, aSyn 5UTR inh inactive, APP transl inh inactive, IEC-6 tox inactive and KLF5 inhibitor inactive.
For NNC(=O)c1cc(-c2cccs2)nc2ccccc12 the results were BaF3 tox inactive, Ba/F3 V617F tox inactive, aSyn 5UTR inh inactive, IEC-6 tox 32, KLF5 inhibitor inactive and IEC-6 cytotox cf inactive.
`O=C(NC1CCN(C(=O)Nc2ccc(F)cc2)CC1)c1ccccc1F` gave aSyn 5UTR inh inactive, IEC-6 tox inactive and KLF5 inhibitor inactive.
`COc1ccc(-c2ccnc(-c3ccncc3)n2)cc1` gave BaF3 tox inactive, Ba/F3 V617F tox inactive, aSyn 5UTR inh inactive, IEC-6 tox 30, KLF5 inhibitor inactive and IEC-6 cytotox cf inactive.
For CC1(C)CC(N2CCCC2)=CC(=[N+]2CCCCC2)C1 the results were BaF3 tox 67, Ba/F3 V617F tox 82, aSyn 5UTR inh inactive, APP transl inh inactive, IEC-6 tox 23, KLF5 inhibitor inactive and IEC-6 cytotox cf 33.
`CSc1nsc(N/N=C/c2ccccc2)c1C#N` gave BaF3 tox inactive, Ba/F3 V617F tox inactive, aSyn 5UTR inh inactive, APP transl inh inactive, IEC-6 tox 34.1, KLF5 inhibitor inactive and IEC-6 cytotox cf 33.4.
For Cc1occc1C(=O)N(C)Cc1nc(-c2ccc(Cl)cc2)no1 the results were aSyn 5UTR inh inactive, IEC-6 tox inactive and KLF5 inhibitor inactive.
COc1ccc(/C=N/Nc2ncnc(Cl)c2N)cc1OC was read as BaF3 tox inactive, Ba/F3 V617F tox inactive, aSyn 5UTR inh inactive, APP transl inh inactive, IEC-6 tox inactive and KLF5 inhibitor inactive.
`c1ccc(-c2noc(-c3ccncc3)n2)nc1` gave BaF3 tox 34, Ba/F3 V617F tox 33, aSyn 5UTR inh inactive, APP transl inh inactive, IEC-6 tox 29, KLF5 inhibitor inactive and IEC-6 cytotox cf 25.
COc1cccc(C(=O)N2N=C(c3ccccn3)CC2(O)C(F)(F)F)c1 (stereo unspecified) was read as BaF3 tox inactive, Ba/F3 V617F tox inactive, aSyn 5UTR inh inactive, IEC-6 tox 24, KLF5 inhibitor inactive and IEC-6 cytotox cf inactive.
Screening Cc1cc(Cl)ccc1OCC(=O)NCC(=O)N/N=C/c1ccco1 returned BaF3 tox inactive, Ba/F3 V617F tox inactive, aSyn 5UTR inh inactive, APP transl inh inactive, IEC-6 tox inactive and KLF5 inhibitor inactive.
For CCOn1c(-n2nc(C)cc2C)nc2ccccc2c1=O the results were BaF3 tox inactive, Ba/F3 V617F tox inactive, aSyn 5UTR inh inactive, APP transl inh inactive, IEC-6 tox inactive and KLF5 inhibitor inactive.
Screening Cc1cccc(N(Cc2ccccc2)C(=O)c2ccc(CS(C)(=O)=O)cc2)c1 returned aSyn 5UTR inh inactive, IEC-6 tox inactive and KLF5 inhibitor inactive.
For CC1(C)CC(=O)C2=C(C1)NC(Nc1nc3ccccc3o1)=NC2c1ccccn1 (stereo unspecified) the results were BaF3 tox inactive, Ba/F3 V617F tox inactive, aSyn 5UTR inh inactive, APP transl inh inactive, IEC-6 tox 23, KLF5 inhibitor inactive and IEC-6 cytotox cf inactive.
`Cc1ccc(/C=N/NC(=O)c2cc(-c3ccccc3)nc3ccccc23)o1` gave aSyn 5UTR inh inactive, IEC-6 tox inactive and KLF5 inhibitor inactive.
Screening Cc1c(C(=O)OCC2CCCO2)[nH]c2c1C(=O)CC(c1ccco1)C2 (stereo unspecified) returned BaF3 tox inactive, Ba/F3 V617F tox inactive, aSyn 5UTR inh inactive, APP transl inh inactive, IEC-6 tox 38, KLF5 inhibitor inactive and IEC-6 cytotox cf 47.
`Cc1cc(-c2ccccc2)c2c(=O)[nH][nH]c2n1` gave BaF3 tox inactive, Ba/F3 V617F tox inactive, aSyn 5UTR inh inactive, APP transl inh inactive, IEC-6 tox inactive and KLF5 inhibitor inactive.
For Cc1cc(C(=O)O)cc(S(=O)(=O)Nc2ccccc2C(=O)NC(C)c2ccccc2)c1C (stereo unspecified) the results were aSyn 5UTR inh inactive, IEC-6 tox inactive and KLF5 inhibitor inactive.
Cc1nnc(SCC(=O)N(C2CCCCC2)C2CCS(=O)(=O)C2)n1N (stereo unspecified) was read as aSyn 5UTR inh inactive.
Screening Cc1cc(NC(=O)CSc2nc3c(C)cccc3cc2C#N)no1 returned aSyn 5UTR inh inactive, IEC-6 tox 23, KLF5 inhibitor inactive and IEC-6 cytotox cf inactive.
COc1ccccc1Nc1nc(N)nc(CCl)n1 was read as BaF3 tox inactive, Ba/F3 V617F tox inactive, aSyn 5UTR inh inactive, IEC-6 tox inactive and KLF5 inhibitor inactive.
`Cc1cc(-n2c(C)cc(C(=O)CSc3nc(N)cc(=O)[nH]3)c2C)no1` gave BaF3 tox inactive, Ba/F3 V617F tox inactive, aSyn 5UTR inh inactive, IEC-6 tox inactive and KLF5 inhibitor inactive.
`CC1=NN(C(N)=S)C(=O)C1N=Nc1ccc(F)cc1` (stereo unspecified) gave aSyn 5UTR inh inactive, IEC-6 tox inactive and KLF5 inhibitor inactive.
C=CCSc1nsc(NC(=O)Nc2ccc(F)cc2)n1 was read as aSyn 5UTR inh inactive, IEC-6 tox 31.7, KLF5 inhibitor inactive and IEC-6 cytotox cf 47.9.
Screening CC1=Nc2cc(C(=O)NCC3CCCO3)ccc2Sc2ccc(Br)cc21 (stereo unspecified) returned BaF3 tox inactive, Ba/F3 V617F tox inactive, aSyn 5UTR inh inactive, IEC-6 tox 43, KLF5 inhibitor inactive and IEC-6 cytotox cf 29.
Screening COc1cccc(/C=N/NC(=O)c2cc3c(OC)c(OC)ccc3[nH]2)c1OC returned BaF3 tox 42.2, Ba/F3 V617F tox 54.2, aSyn 5UTR inh inactive, APP transl inh 57.0, IEC-6 tox 55.0, KLF5 inhibitor inactive and IEC-6 cytotox cf 42.3.
Screening O=C(Nc1ccccc1SCC1CSc2nc3ccccc3c(=O)n21)c1ccccc1Cl (stereo unspecified) returned BaF3 tox inactive, Ba/F3 V617F tox inactive, aSyn 5UTR inh inactive, APP transl inh inactive, IEC-6 tox 59.9, KLF5 inhibitor inactive and IEC-6 cytotox cf 26.4.
Screening COc1ccccc1NC(=O)CSc1nnc(C2CCCCC2)n1C returned BaF3 tox inactive, Ba/F3 V617F tox inactive, aSyn 5UTR inh inactive, APP transl inh inactive, IEC-6 tox inactive and KLF5 inhibitor inactive.
`C=CCn1c(SCC(=O)c2cccs2)nc2sc(C)cc2c1=O` gave BaF3 tox inactive, Ba/F3 V617F tox inactive, aSyn 5UTR inh inactive, APP transl inh inactive, IEC-6 tox 66, KLF5 inhibitor inactive and IEC-6 cytotox cf 44.
`O=C(Nc1ccccc1SCC1CSc2nc3ccccc3c(=O)n21)c1ccccc1` (stereo unspecified) gave BaF3 tox inactive, Ba/F3 V617F tox inactive, aSyn 5UTR inh inactive, APP transl inh inactive, IEC-6 tox 49.5, KLF5 inhibitor inactive and IEC-6 cytotox cf 32.2.
For Fc1ccc2[nH]c3c(NCc4ccccc4)ncnc3c2c1 the results were aSyn 5UTR inh inactive, IEC-6 tox 33, KLF5 inhibitor inactive and IEC-6 cytotox cf 30.
For COc1cc(CCC(=O)Nc2nnc(C)s2)cc(OC)c1OC the results were aSyn 5UTR inh inactive, IEC-6 tox 47.8, KLF5 inhibitor inactive and IEC-6 cytotox cf 34.6.
Screening CN(Cc1ccccc1)C(=O)c1ccc(NC(=O)c2ccccc2)cc1 returned aSyn 5UTR inh inactive, IEC-6 tox inactive and KLF5 inhibitor inactive.
For COc1ccc(COc2cccc3ccc(C)nc23)cc1F the results were aSyn 5UTR inh inactive, IEC-6 tox inactive and KLF5 inhibitor inactive.

Compound activity as filed in PubChem.
